The results in this text go back to PubChem BioAssay AID686978 (National Center for Advancing Translational Sciences (NCATS), 2013).

Where “and” joins values, the source holds several entries; their conditions need not be identical. Equal entries are not always repeated. Among all 420,000 compounds or so, about 64,000 (15%) were called active. Another 27% or so got no clear call; they are omitted. Calls come from the whole dose curve; as a rule, active = well fitted inhibition curve with a large enough effect; inconclusive = small, poorly fitted or top-dose-only effect; inactive = flat fitted curve, though single readings scatter. The list is a sample of the results. A call without a number means that no potency is given here.
Potency is the fitted concentration of half-maximal effect.

The nature of the experiment: qHTS for Inhibitors of human tyrosyl-DNA phosphodiesterase 1 (TDP1): qHTS in cells in absence of CPT. Note: nearly all actives have a fitted effect of over 55% in size. Particulars: DT40 Tdp1-/- hTDP1 cells, no CPT, ATP luminescence, 48 h; activity change, negative = growth inhibition: at 46.2 µM (top of the series). The gist of the method: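 Chicken DT40 Tdp1-/- cells stably complemented with human TDP1 were seeded at 400 cells/well with DMSO in place of 20 nM camptothecin. After compound pinning, cells grew at least 48 hr at 37 °C; viability read by CellTiter-Glo luminescence.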
Consider `CN(CCN1CCOCC1)Cc1nc(-c2ccc3c(c2)OCO3)no1`, for which the Potency entry is “inactive”.
As for `COc1ccc2oc(=O)c(C(=O)N3CCCC3)cc2c1`, the entry is “inactive”; as for `Cc1ccc(NS(=O)(=O)c2ccc3c(c2)NC(=O)CO3)cc1`, “inactive”; as for `CSc1nc(C)nc(C2CC2)c1C#N`, “inactive”.
For the compound `O=C(O)Cc1ccc(NC(=O)C2CCCCC2C(=O)O)cc1` (configuration not stated), the Potency entry is “inactive”.
As for `CC(Sc1nncn1C)C(=O)Nc1cc(C(F)(F)F)ccc1N1CCOCC1` (configuration not stated), the entry is “inactive”; as for `Cc1nc2ccccc2nc1N/N=C/c1ccc(O)cc1O`, 4.11 µM (active); as for `Cc1cccc(NC(=O)CSc2nc(-c3ccco3)cc(C(F)(F)F)n2)c1C`, 9.2 µM (active).
As for `COc1cc(OC)c(C(=O)N2CCCC2)cc1OC`, the entry is “inactive”; as for `COc1ccc(CC(=O)Nc2cc(S(=O)(=O)N3CCCCC3)ccc2N2CCN(C)CC2)cc1`, “inactive”.
As for `COc1cc(NC(=O)C2CCN(c3cnccn3)CC2)cc(OC)c1`, the entry is “inactive”; as for `O=C(COC(=O)CCCSc1nc2ccccc2[nH]1)Nc1ccc(Oc2ccccc2)cc1`, “inactive”; as for `Cc1cc(C)c2c3c(sc2n1)C(c1ccccc1)C(C#N)=C(N)O3` (configuration not stated), “inactive”.
For `COc1ccc(-c2nc(CCNC(=O)c3ccc(Br)o3)cs2)cc1`, the Potency is 20.6 µM (active) and 18.4 µM (active).
With `CCCC1C(=O)N2C(N(C)C)=Nc3ccc(C)cc3N2C1=O` (configuration not stated), the Potency entry was “inactive”.
As for `COc1cccc(CN(C)CC(O)COC(c2ccccc2)c2ccccc2C)c1` (configuration not stated), the figure is 16.4 µM (active); as for `O=C(NCC1CCC(C(=O)O)CC1)OCc1ccccc1` (configuration not stated), “inactive”; as for `CCOC(=O)c1c(C)oc2cc(Br)c(OCC(N)=O)cc12`, “inactive”.
With `CCc1nnc(NS(=O)(=O)c2ccc(NC(=O)c3cccc(OC(F)(F)C(F)F)c3)cc2)s1`, the Potency entry is “inactive”.
As for `COc1ccc(S(=O)(=O)N(C)CC(=O)N2CCCC2)cc1`, the entry is “inactive”; as for `COc1cccc(C(O)Cc2nc3ccccc3n2C)c1OC` (configuration not stated), “inactive”; as for `CCOc1ccc(N(Cc2ccccc2)C(=O)c2nc(S(C)(=O)=O)ncc2Cl)cc1`, 0.58 µM (active).
As for `C/C(CC(=O)NC(C)(C)C)=N\NC(=O)c1ccco1`, the entry is “inactive”; as for `COc1ccc(N(C(=O)CNC(=O)c2ccco2)C(C(=O)NCC2CCCO2)c2ccccc2)cc1Cl` (configuration not stated), “inactive”.
For the compound `Cc1nnc(SCCCn2c(N3CCCCC3)nc3c2c(=O)[nH]c(=O)n3C)s1`, the Potency entry is “inactive”.
As for `COc1cc(S(=O)(=O)N2CCN(C(=O)C3CC3)CC2)ccc1NC(C)=O`, the entry is “inactive”; as for `C=CC[n+]1c(-c2ccc(C)cc2)csc1NNC(=O)Nc1ccccc1`, 9.2 µM (active).
As for `Fc1ccc(-c2ccc(NCCN3CCOCC3)nn2)cc1`, the Potency result is “inactive”.
For `COC(=O)C1=C(C(=O)OC)[C@@H]2N(C)c3ccccc3[C@@]23C[C@@H](C(=O)OC)N(C(=O)c2ccco2)C3=N1`, the Potency entry is “inactive”.
As for `O=C(O)CC(CC(=O)N1CCOCC1)c1ccccc1` (configuration not stated), the entry is “inactive”; as for `CCOC(=O)C1CCN(c2csc3ccc(C)cc3c2=O)CC1`, “inactive”.
As for `Cc1nn(Cc2ccc(Cl)cc2)c(Cl)c1/C=N/NC(=O)c1cccnc1`, the entry is “inactive”; as for `COc1ccc(CCNC(=O)c2cnc3sc(N4CCCCCC4)nn3c2=O)cc1OC`, 8.2 µM (active); as for `O=C(c1cccc(Cl)c1)N1CCN(CCc2ccncc2)CC1`, “inactive”.
In the case of `Cc1nc2cnc(N3CCN(C)CC3)nc2n(CCC#N)c1=O`, the Potency result is “inactive”.
For the compound `CSc1cccc(NC(=S)N(Cc2ccccc2)Cc2ccccn2)c1`, the Potency is 20.6 µM (active).
As to `Cc1ccc(CN2CCCOCCS2(=O)=O)cc1`, the Potency entry is “inactive”.
Regarding `Cc1nc2c(-c3ccccc3)c(C)[nH]n2c(=O)c1Cl`, the Potency entry is “inactive”.
As for `CC(C)c1ccc(/C=C/C(=O)NCCCN2CCOCC2)cc1`, the figure is 20.6 µM (active); as for `O=C(NCCc1ccccc1)c1ccc(OCCOc2ccccc2)cc1`, “inactive”; as for `Cc1n[nH]c(=O)c2c(NC(=O)CSc3ccccc3F)oc(C)c12`, “inactive”.
For the compound `CC1(Oc2ccccc2-c2ccno2)CCN(Cc2ccc(-c3ccccc3)o2)C1` (configuration not stated), the Potency was 23.1 µM (active).
As for `CC(C)Cn1cnc2c1c(=O)n(CC(O)c1ccccc1)c(=O)n2CC(C)C` (configuration not stated), the entry is “inactive”; as for `O=C(O)Cc1csc(NC(=O)CSc2nnnn2-c2ccc(O)cc2)n1`, “inactive”.
As for `O=C(CCN1C(=O)C2C3C=CC(C3)C2C1=O)Nc1ccccc1F` (configuration not stated), the entry is “inactive”; as for `CC1CCN(CCCn2c(SCC(=O)NC3CCCC3)nc3ccccc3c2=O)CC1`, “inactive”; as for `COc1ccc(NS(=O)(=O)c2cccc3nsnc23)cc1Cl`, “inactive”.
On to `CC(C)=CCC/C(C)=C/CC/C(C)=C/CC/C(C)=C/CO`, for which the Potency entry was “inactive”.
Regarding `COc1ccc(CNC(=O)[C@@H]2CC=C[C@@H]3CCN(C4CC4)C(=O)[C@@H]32)cc1`, the Potency entry was “inactive”.
As for `Cc1ccc(-n2c(C)cc(/C=N/Nc3ccc([N+](=O)[O-])cn3)c2C)c(C)c1`, the Potency is 23.1 µM (active).
For the compound `Cc1ccc(NC(=S)N2CCN(c3ncccn3)CC2)cc1C`, the Potency result was “inactive”.
As for `O=C(O)C(=Cc1ccccc1[N+](=O)[O-])c1ccccc1`, the entry is “inactive”; as for `CCOC(=O)c1c(-c2cccc(C)c2)csc1NC(=O)c1c(-c2ccccc2)noc1C`, 23.1 µM (active).
In the case of `CN(C)CCSc1nc(N)c2c3c(sc2n1)COC(C)(C)C3`, the Potency result was “inactive”.
As to `Cc1sc2ncn(CC(=O)NCCN(C)C)c(=O)c2c1S(=O)(=O)N1CCC(C)CC1`, the Potency entry is “inactive”.
As for `CC(=O)c1nc(N2C(=O)C3CC=C(C)CC3C2=O)sc1C` (configuration not stated), the entry is “inactive”; as for `Cc1nc(SCC(=O)N2CCc3ccccc3C2)c2c(C)c(C)sc2n1`, 16.4 µM (active).
As for `O=C1COc2ccc(C(=O)COC(=O)c3cccnc3Cl)cc2N1`, the entry is “inactive”; as for `CCOC(=O)C1CCN(S(=O)(=O)c2ccc3c(c2)N(C(C)=O)CCO3)CC1`, “inactive”; as for `COc1ccc(-c2sc3ccc(OC)cc3c2C#Cc2ccccn2)cc1`, 18.4 µM (active).
As for `COC(=O)c1sccc1NC(=O)c1ccc(Cl)cc1`, the entry is “inactive”; as for `O=C(NCCc1ccc(Cl)cc1)c1cccc(N2CCCC2=O)c1`, “inactive”; as for `Cc1nc(N)sc1-c1ccccc1`, “inactive”.
Consider `CCNC(=O)Cn1nc(C)n2c(cc3c(OC)cccc32)c1=O`, for which the Potency entry is “inactive”.
Take `CN1CC(=O)N=C1N`: the Potency result is “inactive”.
As for `CCOC(=O)c1cnc(SCC(=O)Nc2ccccc2C(=O)OC)nc1N`, the figure is 23.1 µM (active).
For the compound `Cc1cccc(C)c1NC(=O)CNC(=O)Cc1ccc(Br)cc1`, the Potency entry was “inactive”.
For the compound `CN1CCN(S(=O)(=O)c2ccc3[nH]cc(C(=O)O)c(=O)c3c2)CC1`, the Potency result is “inactive”.
With `O=C(O)c1cc2c(cc1NC(=O)c1c(F)cccc1Cl)OCCCO2`, the Potency result was “inactive”.
Regarding `O=C(c1c(F)cccc1Cl)N1CCN(c2ccccn2)CC1`, the Potency result is “inactive”.
As for `CC1(C(=O)NCc2ccco2)Cc2c(-c3ccc4c(c3)OCO4)ccnc2O1` (configuration not stated), the figure is 0.58 µM (active).
As for `Cc1cc2nc(C(F)(F)F)cc(-c3cccs3)n2n1`, the entry is “inactive”.
